ELG1 genotoxic: qHTS screen for small molecules that induce genotoxicity in human embryonic kidney (HEK293T) cells expressing luciferase-tagged ELG1; HEK293T ELG1-luciferase reporter, luminescence, 16 h; Potency, µM (doses to about 46 µM), without a hit: at the highest dose activity change, positive = activation, most hits filed as activators; 1.3% of 330,000 active; AID 504466, 2011; note: % of control where 0% means no effect; nearly all actives have a fitted effect of over 60% in size
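Genotoxicity was scored as increased ELG1-luciferase reporter signal, measured by ONE-Glo luminescence (30 min, room temperature). Compound or vehicle exposure of the HEK293T reporter cells lasted 16 hr at 37°C.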
FLuc counter: qHTS profiling assay for firefly luciferase inhibitor/activator using purifed enzyme and Km concentrations of substrates (counterscreen for miR-21 project); Luciferin 4-monooxygenase (Photinus pyralis), P08659; purified FLuc, Km substrates, luminescence inhibition; Potency, µM (titrated, usually from 57.5 µM), for inactives: at the top dose activity change, negative = inhibition, usual class: inhibitors; 6.9% of 360,000 active; AID 588342, 2011;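 note: plate controls were vehicle for no effect and reference inhibitor for full effect; nearly all actives have a fitted effect of over 55% in size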
Target sequence (P08659 whole entry, looked up): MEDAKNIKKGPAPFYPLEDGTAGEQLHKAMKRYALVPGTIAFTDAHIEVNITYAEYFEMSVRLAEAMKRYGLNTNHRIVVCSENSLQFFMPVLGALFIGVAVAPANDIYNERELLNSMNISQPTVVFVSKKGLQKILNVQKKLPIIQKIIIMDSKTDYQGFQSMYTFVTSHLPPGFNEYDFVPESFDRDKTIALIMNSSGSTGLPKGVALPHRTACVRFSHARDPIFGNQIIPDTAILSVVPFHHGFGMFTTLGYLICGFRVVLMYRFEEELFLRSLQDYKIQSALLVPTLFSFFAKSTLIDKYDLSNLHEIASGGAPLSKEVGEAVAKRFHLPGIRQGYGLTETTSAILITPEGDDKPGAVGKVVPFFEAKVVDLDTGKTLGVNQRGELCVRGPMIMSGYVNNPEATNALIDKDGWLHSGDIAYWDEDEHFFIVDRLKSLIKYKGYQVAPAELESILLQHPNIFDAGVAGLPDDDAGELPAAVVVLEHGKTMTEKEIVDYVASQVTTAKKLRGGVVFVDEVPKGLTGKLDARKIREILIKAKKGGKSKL
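Purified P. pyralis luciferase (10nM final) with 10uM D-luciferin and 10uM ATP (Km levels) in 50mM Tris acetate pH 7.5, 10mM Mg acetate, 0.01% Tween-20, 0.05% BSA; qHTS 6-point titration, ~60 µM downward; luminescence read.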
SMN2 splice enh: qHTS Assay for Enhancers of SMN2 Splice Variant Expression; HEK293 SMN2-luciferase splicing reporter, luminescence, 30-36 h; Potency, µM (titrated, usually from 46.1 µM), for the others: top-dose activity change, positive = activation, actives largely listed as activators; 2.8% of 210,000 active; AID 1458, 2008; note: % of control where 0% means no effect; nearly all actives have a fitted effect of over 55% in size
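HEK293 cells carry an SMN2 minigene-luciferase reporter in which exon 7 inclusion puts luciferase in frame. Cells were seeded at 2000 cells/well, attached for 10-12 hours, then exposed to compounds for 30-36 hours at 37C before ONE-Glo luminescence.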
Rab9 prom act: qHTS Assay for Rab9 Promoter Activators | Huh7 Rab9 promoter-luciferase reporter, luminescence, 24 h | Potency, µM (titrated, usually from 9.22 µM), inactives show top-dose activation, negative = inhibition, usual class: activators | 2.8% of 320,000 active; note: % of control where 0% means no effect; nearly all actives have a fitted effect of over 60% in size
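Using Huh7 cells stably transfected with Rab9 promoter–luciferase, compounds were incubated 24 h at 37 °C, 5% CO2; luciferase luminescence was read 10 min after reagent addition.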
NPC1 promoter act: qHTS Assay for NPC1 Promoter Activators; Huh7 NPC1 promoter luciferase reporter, 24 h; 2.4% of 320,000 active; Potency, µM (highest dose often 9.22 µM), for the others: at the highest dose activation, most hits filed as activators; note: % of control where 0% means no effect; nearly all actives have a fitted effect of over 60% in size
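In 1536-well qHTS, Huh7 cells harboring an NPC1 promoter–luciferase construct received compound for 24 h; activation was quantified by luminescence following luciferase reagent addition.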
* hit, by the source's call; [ ] = dose if it differs, or a comment. This is a sample that favours compounds with a hit; in the whole collection about 7.4% have one here. Calls come from the whole dose curve; as a rule, active = well fitted curve in the direction sought with a large enough effect; inconclusive = small, poorly fitted or top-dose-only effect, or another doubt; inactive = no such curve, though single readings can be large; an effect the other way counts as inactive or inconclusive. Potency is the fitted concentration of half-maximal effect.

For CC(=O)Nc1ccc(NC(=O)/C(Cl)=C/c2ccccc2)cc1 the results were ELG1 genotoxic -1%, FLuc counter 11µM*, SMN2 splice enh -6%, Rab9 prom act inconclusive and NPC1 promoter act 23%.
For Cc1ccc(CSc2nc3ccc(NC(=O)CC(C)C)cc3s2)cc1 the results were FLuc counter -11%.
For Cc1cc(NC(=O)COc2ccccc2)ccc1Cl the results were ELG1 genotoxic inconclusive, FLuc counter 27µM*, Rab9 prom act 28% and NPC1 promoter act inconclusive.
For CCN1CCN(Cc2ccc(NC(=O)c3cc(NC(=O)c4cc(-c5ccc(OC)cc5)n[nH]4)cc(OC)c3)cc2C(F)(F)F)CC1 the results were ELG1 genotoxic 8%, FLuc counter 13µM*, Rab9 prom act -2% and NPC1 promoter act -2%.
`N/C(=N\OC(=O)c1cccc(Br)c1)c1ccc([N+](=O)[O-])cc1` gave ELG1 genotoxic 2%, FLuc counter inconclusive, Rab9 prom act 0% and NPC1 promoter act -1%.
`C(#Cc1ccc2c(c1)COc1c3ccccc3nn1-2)c1ccccc1` gave ELG1 genotoxic inconclusive, FLuc counter 12µM*, Rab9 prom act inconclusive and NPC1 promoter act inconclusive.
Screening O=C(Nc1cccc(F)c1)C1CCN(c2nc3ccccc3nc2C(F)(F)F)CC1 returned FLuc counter -1%.
Cc1nn(CC(=O)NCc2ccc(F)cc2)c2ccccc12 was read as FLuc counter -8%.
O=C(N/N=C/c1ccccn1)c1cccs1 was read as ELG1 genotoxic inconclusive, FLuc counter 19µM*, SMN2 splice enh -45%, Rab9 prom act 7% and NPC1 promoter act 5%.
O=C(CCCn1c(=S)[nH]c2ccsc2c1=O)Nc1ccc2c(c1)OCCO2 was read as ELG1 genotoxic inconclusive, FLuc counter inconclusive, SMN2 splice enh -1%, Rab9 prom act -1% and NPC1 promoter act 0%.
`COc1ccc(NC(=O)CN2C(=O)COc3ccc(S(=O)(=O)N4CCCCC4)cc32)c(OC)c1` gave ELG1 genotoxic 1%[9.26 µM], FLuc counter -1%, Rab9 prom act 8% and NPC1 promoter act inconclusive.
For COc1ccccc1C(=O)NC(=S)Nc1cccnc1Cl the results were ELG1 genotoxic 0.82µM*, FLuc counter 2.4µM*, Rab9 prom act 1µM* and NPC1 promoter act 1.1µM*.
For Oc1ccc(Cl)cc1C=Nc1ccc(Br)cc1 the results were ELG1 genotoxic 4%, FLuc counter inconclusive, Rab9 prom act -1% and NPC1 promoter act -4%.
Screening Nc1ccccc1C#Cc1ccccc1 returned ELG1 genotoxic inconclusive, FLuc counter 6.7µM*, SMN2 splice enh 32%, Rab9 prom act 26% and NPC1 promoter act inconclusive.
`Cc1ccccc1OCc1nc(-c2ccc(NC(=O)c3cccs3)cc2)no1` gave ELG1 genotoxic inconclusive, FLuc counter 12µM*, SMN2 splice enh inconclusive, Rab9 prom act inconclusive and NPC1 promoter act inconclusive.
Screening CCCC(=O)c1ccc(N2CCCCCC2)c(F)c1 returned ELG1 genotoxic inconclusive, FLuc counter 8.5µM*, SMN2 splice enh 26%, Rab9 prom act 3.5µM* and NPC1 promoter act 3.2µM*.
For Cc1cc2ncn(C(=O)c3ccc4c(c3)OCO4)c2cc1C the results were ELG1 genotoxic 3%, FLuc counter inconclusive, SMN2 splice enh -14%, Rab9 prom act 8% and NPC1 promoter act -13%.
Fc1ccc(C(c2nnc(-c3ccccc3)o2)N2CCN(c3ccccc3)CC2)c(Cl)c1 (stereo not given) was read as FLuc counter -7%.
For Cc1cccc(C(=O)Nc2sc(C)c(-c3ccccc3)c2C#N)c1 the results were ELG1 genotoxic inconclusive, FLuc counter 4.3µM*, SMN2 splice enh inconclusive, Rab9 prom act 1.6µM* and NPC1 promoter act 2.8µM*.
Screening Clc1ccc(C[n+]2csc3ccccc32)cc1 returned ELG1 genotoxic 0%, FLuc counter 6.7µM*, SMN2 splice enh -3%, Rab9 prom act -7% and NPC1 promoter act 0%.
For COCCN1Cc2cccc(C(=O)Nc3ccc(C(=O)OC)cc3)c2C1=O the results were FLuc counter -8% and SMN2 splice enh 3%.
For O=C(Nc1ccn(Cc2ccc(Cl)cc2)n1)c1ccccc1 the results were ELG1 genotoxic inconclusive, FLuc counter 11µM*, SMN2 splice enh 13µM*, Rab9 prom act 3.5µM* and NPC1 promoter act inconclusive.
`O=C(NCc1ccccc1)c1c(Cl)nc(Cl)c(Cl)c1Cl` gave ELG1 genotoxic -15%, FLuc counter 0%, Rab9 prom act -29% and NPC1 promoter act -38%.
`COc1ccc(S(=O)(=O)N2CCN(C(=O)c3c(C)nn(-c4ccccc4)c3C)CC2)cc1` gave ELG1 genotoxic 0%, FLuc counter -1%, Rab9 prom act -2% and NPC1 promoter act 2%.
`Cn1ccnc1SCC(=O)N1CCc2ccccc21` gave ELG1 genotoxic inconclusive, FLuc counter 15µM*, Rab9 prom act 2.8µM* and NPC1 promoter act 2.2µM*.
CCc1cc(C(=O)N/N=C/c2ccc(O)cc2O)c2ccccc2n1 was read as ELG1 genotoxic 9%, FLuc counter -9%, Rab9 prom act -22% and NPC1 promoter act -32%.
Screening O=C(COc1ccc2c(c1)OCO2)Nc1nccs1 returned ELG1 genotoxic 2.3µM*, FLuc counter 1.7µM*, Rab9 prom act 0.45µM* and NPC1 promoter act 0.4µM*.
`O=C(Nc1nc2ccc(F)cc2s1)c1ccccn1` gave ELG1 genotoxic inconclusive, FLuc counter 0.54µM*, SMN2 splice enh -54%, Rab9 prom act 0.089µM* and NPC1 promoter act inconclusive.
Screening Cc1nc(N=Nc2ccc(O)cc2)n[nH]1 returned ELG1 genotoxic inconclusive, FLuc counter 17µM*, Rab9 prom act inconclusive and NPC1 promoter act 3.2µM*.
For COc1ccc(/C=C2\Oc3cc(OCC(=O)N4CCC[C@H]4C(=O)O)ccc3C2=O)cc1OC the results were ELG1 genotoxic -1%, FLuc counter 1.3µM*, Rab9 prom act -3% and NPC1 promoter act -2%.
`CC(C)CN(C(=O)COC(=O)Cc1cccc2ccccc12)c1c(N)n(Cc2ccccc2)c(=O)[nH]c1=O` gave ELG1 genotoxic 0%, FLuc counter 3%, Rab9 prom act -1% and NPC1 promoter act 0%.
CC(=O)Nc1sc2c(c1C#N)CCCCC2 was read as ELG1 genotoxic 17%, FLuc counter inconclusive, SMN2 splice enh 21%, Rab9 prom act 15% and NPC1 promoter act 15%.

From PubChem
